Structures are written as SMILES. The whole screen tested about 23,000 compounds, of which about 30 (0.1%) showed an effect of 50% or more. This excerpt belongs to a sample that is enriched for strong results. Entries with a potency or affinity are not part of this list.

For the assay, the system named is Pseudomonas aeruginosa. To be noted: Concentration 32 ug.mL-1; ASSAY_TEST Inhibition of Bacterial Growth; detection method Absorption (OD600); MEDIA CAMHB; plate type 384well; NBS; CORNING #3640; time 18 hr.
Regarding `C#CCN(C)Cc1cc2cc(OCCC3CCN(Cc4ccccc4)CC3)ccc2n1C.Cl`, the Inhibition – broadly, the share of the control response that was lost under treatment – was 5.95%.

`Cl.N#Cc1cc(C#N)c(N2CCCC2)nc1Cl` yielded an Inhibition of 9.12%.

`N#Cc1cc(C#N)c(N2CCCC2)nc1N` came in with an Inhibition of 9.99%.

For `CCOC(=O)/C(C#N)=C\c1ccc([N+](=O)[O-])cc1`, the Inhibition came to 5.37%.

On to `CCCC(C)NNC(=O)Cc1c[nH]c2ccccc12` (configuration not stated), for which the Inhibition was 22.46%.

Regarding `COc1ccc(C=C2N=C(c3ccccc3)OC2=O)cc1`, the Inhibition is 9.34%.

The molecule `O=C(Cc1c[nH]c2ccccc12)NNCc1ccccc1` displayed an Inhibition of 23.11%.

`C#CCN(C)Cc1cc2cc(OCCCCC3CCN(Cc4ccccc4)CC3)ccc2n1C.Cl` registered an Inhibition of 51.07%.

For the molecule `COC(=O)C1(NC(=O)c2ccccc2)CC1c1ccccc1` (configuration not stated), the Inhibition is reported as 23.63%.

On to `N#Cc1cc(C#N)c(N2CCCC2)nc1N1CCCC1`, for which the Inhibition is reported as 50.45%.

The molecule `C#CCN(C)Cc1cc2cc(OCCCCC3CCN(Cc4ccccc4)CC3)ccc2n1C` displayed an Inhibition of 12.81%.

In turn, `Nc1c2c(nc3c1c1ccccc1n3Cc1ccccc1)CCCC2` yielded an Inhibition of 35.2%.

On to `CNC(=O)c1c(Cl)c2cc(OCc3ccccc3)ccc2n1C`, for which the Inhibition was 34.06%.

For `CC(C)NNC(=O)Cc1c[nH]c2ccccc12`, the Inhibition amounted to 53.17%.

`COc1cccc(C2c3c(nc4c(c3N)CCCC4)Oc3ccc4ccccc4c32)c1` (configuration not stated) returned an Inhibition of 38.82%.

`COc1ccc(C2c3c(nc4c(c3N)CCCC4)Oc3ccc4ccccc4c32)cc1` (configuration not stated) came in with an Inhibition of 16.04%.

`CN(N=O)C(=O)NC1(C(=O)O)CC1c1ccccc1` (configuration not stated): the Inhibition is 47.22%.

Molecule `CC1=NC(=Cc2ccccc2)C(=O)S1` displayed an Inhibition of 24.56%.

`CNC(=O)NC1(C(=O)O)CC1c1ccccc1` (configuration not stated) gave an Inhibition of 50.33%.

Take `COc1ccc(C=C2N=C(c3ccccc3)SC2=O)cc1`: the Inhibition is 50.12%.

The molecule `COc1ccc2cc(C3C(C(C)=O)=C(C)Oc4nc5c(c(N)c43)CCC5)c(Cl)nc2c1` (configuration not stated) came in with an Inhibition of 8.84%.

For `N#CC1=C(N)Oc2c(ccc3ccccc23)C1c1ccc(O)cc1` (configuration not stated), the Inhibition is 17.58%.
